# ChEMBL document CHEMBL1961873, “Compounds: GSK PKIS; Assays: Nanosyn kinase panel” (2012)
# Tests used:
# [1] = target: Leukocyte tyrosine kinase receptor (Homo sapiens) (UniProt P29376); details: at 1 µM;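 note: each value is the mean inhibition of LTK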
# [2] = target: Tyrosine-protein kinase Lyn (Homo sapiens) (UniProt P07948); details: at 0.1 µM
# [3] = target: Tyrosine-protein kinase Lyn (Homo sapiens) (UniProt P07948); details: at 1 µM
# [4] = target: Tyrosine-protein kinase Lyn (Homo sapiens) (UniProt P07948); details: at 0.1 µM; remark: listed apart in the source
# [5] = target: Tyrosine-protein kinase Lyn (Homo sapiens) (UniProt P07948); details: at 1 µM; remark: listed apart in the source
# [6] = target: T1, Tyrosine-protein kinase Mer (Homo sapiens) (UniProt Q12866); details: at 0.1 µM
# T1 sequence (whole entry): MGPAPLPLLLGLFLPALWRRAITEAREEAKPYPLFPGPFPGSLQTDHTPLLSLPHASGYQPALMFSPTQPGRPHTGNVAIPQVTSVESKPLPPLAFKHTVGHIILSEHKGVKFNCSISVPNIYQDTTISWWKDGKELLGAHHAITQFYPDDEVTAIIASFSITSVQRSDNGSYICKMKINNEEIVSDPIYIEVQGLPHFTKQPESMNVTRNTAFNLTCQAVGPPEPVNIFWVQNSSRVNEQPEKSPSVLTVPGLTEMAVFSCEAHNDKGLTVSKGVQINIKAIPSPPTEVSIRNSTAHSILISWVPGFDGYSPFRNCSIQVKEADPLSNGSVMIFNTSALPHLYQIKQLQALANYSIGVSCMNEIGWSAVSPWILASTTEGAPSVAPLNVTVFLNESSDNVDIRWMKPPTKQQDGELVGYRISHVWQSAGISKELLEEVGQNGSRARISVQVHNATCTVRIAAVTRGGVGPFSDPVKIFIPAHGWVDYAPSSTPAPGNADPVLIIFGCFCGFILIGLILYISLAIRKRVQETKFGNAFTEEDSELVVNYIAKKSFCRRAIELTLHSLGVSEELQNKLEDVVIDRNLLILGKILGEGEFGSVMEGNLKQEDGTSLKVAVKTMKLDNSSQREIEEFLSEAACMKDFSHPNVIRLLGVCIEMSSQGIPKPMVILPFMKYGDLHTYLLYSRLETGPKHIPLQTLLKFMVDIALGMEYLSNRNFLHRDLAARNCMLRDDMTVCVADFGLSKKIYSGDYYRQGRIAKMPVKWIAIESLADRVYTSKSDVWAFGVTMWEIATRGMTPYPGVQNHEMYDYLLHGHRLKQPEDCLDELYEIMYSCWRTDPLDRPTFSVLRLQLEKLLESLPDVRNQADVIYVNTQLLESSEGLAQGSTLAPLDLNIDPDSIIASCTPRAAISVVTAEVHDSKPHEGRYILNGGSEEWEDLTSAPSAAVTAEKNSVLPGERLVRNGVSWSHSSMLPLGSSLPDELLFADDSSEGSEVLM
# [7] = target: T1, Tyrosine-protein kinase Mer (Homo sapiens); details: at 1 µM
# [8] = target: Hepatocyte growth factor receptor (Homo sapiens) (UniProt P08581); details: at 0.1 µM
# Hepatocyte growth factor receptor (Homo sapiens), sequence (P08581 whole entry): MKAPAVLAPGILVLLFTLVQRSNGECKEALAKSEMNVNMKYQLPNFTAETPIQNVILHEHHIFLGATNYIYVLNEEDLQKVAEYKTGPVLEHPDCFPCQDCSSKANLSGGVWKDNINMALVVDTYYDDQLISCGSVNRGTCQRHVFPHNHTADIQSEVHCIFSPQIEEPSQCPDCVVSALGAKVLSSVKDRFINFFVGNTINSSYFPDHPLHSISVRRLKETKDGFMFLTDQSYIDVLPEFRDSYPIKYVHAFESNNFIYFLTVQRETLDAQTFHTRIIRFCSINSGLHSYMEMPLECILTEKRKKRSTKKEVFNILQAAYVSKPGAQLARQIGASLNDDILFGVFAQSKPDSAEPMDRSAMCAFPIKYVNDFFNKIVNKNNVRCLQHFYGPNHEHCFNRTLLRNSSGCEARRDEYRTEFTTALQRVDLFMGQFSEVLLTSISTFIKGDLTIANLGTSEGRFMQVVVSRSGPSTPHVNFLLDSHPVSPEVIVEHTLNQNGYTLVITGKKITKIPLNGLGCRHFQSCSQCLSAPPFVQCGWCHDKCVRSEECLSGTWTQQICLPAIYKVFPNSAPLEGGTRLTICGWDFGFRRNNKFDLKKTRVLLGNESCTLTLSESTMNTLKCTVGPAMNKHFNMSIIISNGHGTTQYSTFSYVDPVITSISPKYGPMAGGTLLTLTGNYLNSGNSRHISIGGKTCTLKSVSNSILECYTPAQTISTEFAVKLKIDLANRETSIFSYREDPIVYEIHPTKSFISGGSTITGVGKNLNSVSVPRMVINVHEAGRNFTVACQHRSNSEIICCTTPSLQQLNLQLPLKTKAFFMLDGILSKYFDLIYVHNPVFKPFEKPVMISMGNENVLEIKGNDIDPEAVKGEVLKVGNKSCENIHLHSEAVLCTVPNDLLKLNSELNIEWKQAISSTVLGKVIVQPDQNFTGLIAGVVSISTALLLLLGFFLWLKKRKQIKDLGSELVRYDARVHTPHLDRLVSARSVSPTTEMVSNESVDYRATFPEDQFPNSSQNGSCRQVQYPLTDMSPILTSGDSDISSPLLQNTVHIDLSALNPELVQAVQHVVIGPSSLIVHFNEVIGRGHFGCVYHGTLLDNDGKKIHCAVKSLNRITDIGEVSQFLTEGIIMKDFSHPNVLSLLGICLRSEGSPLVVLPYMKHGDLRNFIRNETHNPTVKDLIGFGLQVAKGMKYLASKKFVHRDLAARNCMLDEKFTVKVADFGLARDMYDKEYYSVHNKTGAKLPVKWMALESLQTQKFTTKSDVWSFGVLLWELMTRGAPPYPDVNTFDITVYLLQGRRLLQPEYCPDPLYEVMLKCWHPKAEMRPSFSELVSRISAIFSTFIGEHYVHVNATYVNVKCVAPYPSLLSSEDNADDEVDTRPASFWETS
# [9] = target: Hepatocyte growth factor receptor (Homo sapiens) (UniProt P08581); details: at 1 µM
# [10] = target: T2, Muscle, skeletal receptor tyrosine-protein kinase (Homo sapiens) (UniProt O15146); details: at 0.1 µM;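 note: values are mean inhibition of MuSK from the GSK PKIS kinase screening panel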
# T2 sequence (whole entry): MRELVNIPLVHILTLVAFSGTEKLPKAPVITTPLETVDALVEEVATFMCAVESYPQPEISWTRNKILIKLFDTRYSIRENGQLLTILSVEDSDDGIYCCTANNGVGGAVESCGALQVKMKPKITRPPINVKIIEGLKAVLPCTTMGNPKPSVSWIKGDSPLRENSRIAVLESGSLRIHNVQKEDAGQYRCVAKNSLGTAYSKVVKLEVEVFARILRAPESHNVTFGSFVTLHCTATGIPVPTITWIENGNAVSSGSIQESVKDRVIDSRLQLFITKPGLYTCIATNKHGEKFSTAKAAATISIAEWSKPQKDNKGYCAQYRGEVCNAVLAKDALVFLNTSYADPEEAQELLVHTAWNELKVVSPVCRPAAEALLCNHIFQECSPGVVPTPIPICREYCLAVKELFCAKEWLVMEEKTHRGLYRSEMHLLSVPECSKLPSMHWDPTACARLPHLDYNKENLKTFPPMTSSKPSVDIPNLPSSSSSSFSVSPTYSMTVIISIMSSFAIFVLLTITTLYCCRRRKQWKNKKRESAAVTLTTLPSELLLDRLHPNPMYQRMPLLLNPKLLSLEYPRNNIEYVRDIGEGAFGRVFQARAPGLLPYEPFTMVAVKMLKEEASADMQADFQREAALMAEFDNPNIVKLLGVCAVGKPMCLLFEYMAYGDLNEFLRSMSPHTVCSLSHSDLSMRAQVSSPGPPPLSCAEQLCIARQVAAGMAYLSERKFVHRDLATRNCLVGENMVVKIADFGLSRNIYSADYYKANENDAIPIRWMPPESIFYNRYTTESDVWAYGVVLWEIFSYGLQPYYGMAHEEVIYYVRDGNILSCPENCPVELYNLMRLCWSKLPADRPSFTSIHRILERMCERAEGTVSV
# Leukocyte tyrosine kinase receptor (Homo sapiens), sequence (P29376 whole entry): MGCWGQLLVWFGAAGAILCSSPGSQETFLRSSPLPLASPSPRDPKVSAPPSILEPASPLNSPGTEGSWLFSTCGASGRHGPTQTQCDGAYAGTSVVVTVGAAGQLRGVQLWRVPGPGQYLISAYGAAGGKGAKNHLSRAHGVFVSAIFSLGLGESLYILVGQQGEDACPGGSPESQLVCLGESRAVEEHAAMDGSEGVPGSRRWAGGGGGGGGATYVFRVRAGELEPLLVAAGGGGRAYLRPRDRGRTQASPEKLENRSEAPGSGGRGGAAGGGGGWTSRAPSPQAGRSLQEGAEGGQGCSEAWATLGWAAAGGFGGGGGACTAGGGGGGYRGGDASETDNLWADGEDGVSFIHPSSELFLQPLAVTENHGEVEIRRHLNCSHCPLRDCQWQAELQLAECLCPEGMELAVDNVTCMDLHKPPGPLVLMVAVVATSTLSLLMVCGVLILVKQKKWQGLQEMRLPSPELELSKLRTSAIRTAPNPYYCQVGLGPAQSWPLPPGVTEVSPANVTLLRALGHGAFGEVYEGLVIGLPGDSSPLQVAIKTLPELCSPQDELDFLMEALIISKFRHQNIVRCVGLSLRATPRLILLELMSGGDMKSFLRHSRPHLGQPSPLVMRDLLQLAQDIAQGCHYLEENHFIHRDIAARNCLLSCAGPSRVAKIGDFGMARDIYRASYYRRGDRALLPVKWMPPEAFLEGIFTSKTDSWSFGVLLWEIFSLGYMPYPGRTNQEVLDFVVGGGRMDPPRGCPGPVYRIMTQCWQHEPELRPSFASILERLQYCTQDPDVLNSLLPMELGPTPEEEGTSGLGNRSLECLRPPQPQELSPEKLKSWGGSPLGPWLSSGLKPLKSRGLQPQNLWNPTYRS
# Tyrosine-protein kinase Lyn (Homo sapiens), sequence (P07948 2-512 limits assumed): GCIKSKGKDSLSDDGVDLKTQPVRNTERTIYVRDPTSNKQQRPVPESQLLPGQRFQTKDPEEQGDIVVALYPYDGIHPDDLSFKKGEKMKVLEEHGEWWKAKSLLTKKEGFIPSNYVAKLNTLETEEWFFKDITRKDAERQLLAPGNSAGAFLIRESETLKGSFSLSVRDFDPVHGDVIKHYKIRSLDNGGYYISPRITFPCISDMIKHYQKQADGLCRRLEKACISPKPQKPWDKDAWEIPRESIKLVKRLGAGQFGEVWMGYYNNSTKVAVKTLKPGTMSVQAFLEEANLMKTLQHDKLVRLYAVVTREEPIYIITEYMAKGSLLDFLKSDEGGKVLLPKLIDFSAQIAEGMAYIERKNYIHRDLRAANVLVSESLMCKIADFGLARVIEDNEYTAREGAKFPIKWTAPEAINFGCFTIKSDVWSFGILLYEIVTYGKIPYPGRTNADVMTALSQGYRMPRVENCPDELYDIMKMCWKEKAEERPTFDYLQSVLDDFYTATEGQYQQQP
Structure (SMILES),inhibition [1],inhibition [2],inhibition [3],inhibition [4],inhibition [5],inhibition [6],inhibition [7],inhibition [8],inhibition [9],inhibition [10]
COc1cc(C)c(N(C)C(=O)CN(C)C)cc1Nc1nc(Nc2cccc(F)c2C(N)=O)c2cc[nH]c2n1,57.5%,0.96%,2.25%,-0.16%,0.99%,1.74%,1.94%,-0.92%,1.68%,1.6%
O=C(NCC1CC1)c1ccc(-c2cccc(C(=O)NC3CC3)c2)cc1,-0.6%,0.78%,1.7%,0.33%,2.4%,0.92%,3.13%,5.94%,-2.79%,6.72%
CN(C)CCOc1ccc(-c2cc(-c3ccc4c(c3)CCC4=NO)c(-c3ccncc3)o2)cc1,-0.32%,0.86%,4.14%,0.71%,3.2%,,4.1%,12.9%,5.81%,-0.04%
COc1cc(Nc2ncc(-c3ccccc3)o2)cc(OC)c1OC,1.47%,7.48%,47.8%,5.8%,46.5%,3.23%,3.53%,2.19%,2.13%,1.59%
CCS(=O)(=O)c1ccc(OC)c(Nc2ncc(-c3ccccc3Cl)o2)c1,0.98%,3.85%,18.6%,3.61%,14.8%,-0.83%,9.17%,0.15%,3.68%,4.75%
CCc1ccc(Oc2nccc(-c3c(-c4ccc(F)cc4)ncn3C3CCNCC3)n2)cc1,2.68%,5.24%,6.76%,1.59%,3.26%,2.01%,3.05%,5.76%,3.25%,3.3%
O=C(Nc1n[nH]c2nc(-c3ccc(O)cc3)c(Br)cc12)C1CC1,91.6%,9.57%,16.2%,6.94%,13%,1.7%,8.16%,4.98%,10.9%,4.48%
CS(=O)(=O)CCNCc1ccc(-c2ccc3ncnc(Nc4ccc(OCc5ccccc5)c(Br)c4)c3c2)o1,4.86%,4.6%,7.84%,2.75%,5.83%,2.91%,13.9%,1.81%,6.53%,1.27%
NC(=O)c1cc(-c2ccc(F)cc2)cc(-c2ccncc2)c1N,2.67%,7.55%,9%,5%,5.99%,1.16%,0.38%,3.9%,8.57%,3.05%
NS(=O)(=O)c1ccc(Nc2cc(-c3ccc(O)c(F)c3)n[nH]2)cc1,0.7%,2.66%,20%,0.57%,17.4%,1.99%,13.4%,0.07%,-2.91%,5.85%
CCc1nccc2c1nc(-c1nonc1N)n2CC,6.1%,3.82%,6.26%,1.19%,2.71%,-0.98%,0.92%,2.04%,2.39%,1.31%
COc1cccc(/C=N/Nc2ncnc3c2cnn3-c2cccc(OC)c2)c1,4.06%,5.08%,15.3%,3.29%,10.9%,1.87%,2.85%,4.9%,9.96%,1.34%
CN(C)CCCNc1nccc(-c2c(-c3ccc(F)cc3)nn3cc(C(F)(F)F)ccc23)n1,1.19%,1.87%,6.57%,0.99%,5.88%,1.56%,5.87%,3.45%,10.6%,10.1%
c1ccc(Oc2ccc(Nc3ncc(-c4ccccc4)o3)cc2)cc1,1.13%,3.36%,2.98%,1.38%,2.09%,0.19%,0.42%,1.79%,7.6%,1.27%
CCC(=O)Nc1ccc(C)c(-c2ccc(C(=O)NCC3CC3)cc2)c1,3.92%,4.52%,5.05%,1.69%,2.75%,2.88%,4.95%,6.02%,4.29%,1.96%
